Screening data from PubChem BioAssay.
Nrf2 activator: qHTS of Nrf2 Activators | AREc32 ARE-luciferase reporter (MCF7-derived line), luminescence, 24 h | Potency, µM (series often up to 46.1 µM), for the others: at the highest dose activation, actives largely listed as activators | actives 0.31% (n = 410,000); further: potency means the concentration at half of the fitted maximal effect; % of control where 0% means no effect; nearly all actives have a fitted effect of over 65% in size
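Quantitative high-throughput format: AREc32 reporter cells, 1000 per well, received compound by pin transfer and were incubated 24 hr at 37 deg C, 5% CO2, before Steady-Glo luminescence detection.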
LDHA inh: qHTS assay for inhibitors of human lactate dehydrogenase; L-lactate dehydrogenase A chain (Homo sapiens), P00338; purified LDHA, NADH/diaphorase-resazurin fluorescence; active compounds read low; activity change, % (values are at about 110 or 230 µM); actives 0.15% (n = 480,000); AID 1347041, 2019; in the data active means activity change below about -30%; inconclusive means mostly about -25% to -30%;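 further: plate controls were DMSO wells for no effect and wells without enzyme for full effect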
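Resorufin fluorescence (ex540/em590), read at 0 and 20 min after diaphorase/resazurin addition, reports the NADH left after a 5 min room-temperature reaction of 2 nM human LDH5 with 0.06 mM NADH and 0.2 mM pyruvate.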
ERG Ets-DNA blk: qHTS for Small Molecule Inhibitors of the ERG Ets/DNA interaction. fluorescence polarization, His-ERG Ets domain / labelled DNA. Potency, µM (titrated, usually from 76.9 µM), inactives show at the highest dose FP activity, negative = inhibition, usual class: inhibitors. actives 0.028% (n = 370,000). AID 624246, 2012; active means well fitted inhibition curve with a large enough effect in the polarisation, with a control signal flat; inconclusive means small, poorly fitted or top-dose-only effect, or effect the other way, or a change in a side signal; inactive means no such curve, though single readings can be large or run the other way; the % refers to the polarisation;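 further: polarization taken with two DNA probes labelled with fluorescein and Texas red; potency means the concentration at half of the fitted maximal effect; % of control where 0% means no effect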
Target sequence (P11308 whole entry, looked up, the tested form may be a part): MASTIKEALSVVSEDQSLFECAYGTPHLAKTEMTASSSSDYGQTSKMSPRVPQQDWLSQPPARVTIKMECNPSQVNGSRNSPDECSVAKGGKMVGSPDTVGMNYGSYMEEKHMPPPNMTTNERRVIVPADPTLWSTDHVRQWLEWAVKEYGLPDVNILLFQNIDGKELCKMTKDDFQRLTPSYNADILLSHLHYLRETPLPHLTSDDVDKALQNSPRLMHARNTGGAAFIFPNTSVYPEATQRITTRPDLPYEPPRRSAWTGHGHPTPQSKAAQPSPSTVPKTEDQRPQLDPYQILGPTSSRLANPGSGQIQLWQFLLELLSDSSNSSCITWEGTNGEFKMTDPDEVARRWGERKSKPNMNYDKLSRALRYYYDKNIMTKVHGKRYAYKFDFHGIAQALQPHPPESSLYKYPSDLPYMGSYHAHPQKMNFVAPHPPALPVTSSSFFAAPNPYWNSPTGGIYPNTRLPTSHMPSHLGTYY
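His-tagged ERG Ets domain (1 uM in the protein solution; 300mM KCl, 50mM Tris-HCl, 1mM EDTA, 1mM DTT, pH 7.5) received compound, then a probe mix of 5 nM fluorescein-DNA and 100nM Texas-615-DNA. Fluorescence polarization was read for both dyes.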
Nrf2 inh: Nrf2 qHTS screen for inhibitors. A549 ARE-Fluc reporter, luciferase luminescence, 18-24 h. Potency, µM (doses to about 46 µM), for inactives: top-dose activity change, negative = inhibition, actives largely listed as inhibitors. actives 2.1% (n = 360,000); further: potency means the concentration at half of the fitted maximal effect; on the % scale 0 is the no-effect control and ±100 the full control effect; nearly all actives have a fitted effect of over 60% in size
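A549 ARE_Fluc cells, 5000/well, 5% FBS OPTI-MEM; compounds in dose-response, 18-24 h at 37 °C/5% CO2; CellTiter-Fluor viability read (Ex 405/Em 525), then BugLite luciferase luminescence = Nrf2 activity.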
12-LOX inh: Primary qHTS assay for inhibitors of human arachidonate 12S-lipoxygenase (ALOX12): Round 2; purified 12hLO, xylenol orange hydroperoxide absorbance; Potency, µM (doses to about 108 µM), for inactives: top-dose activity change, negative = inhibition, usual class: inhibitors; actives 1.1% (n = 580,000); further: potency means the concentration at half of the fitted maximal effect; on the % scale 0 is the no-effect control and ±100 the full control effect
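Purified human 12hLO (150 nM final) in 25 mM Hepes, 0.01% Triton X-100, pH 7.0 was preincubated 15 min at room temperature with compound. Then 40 uM arachidonic acid was added, 30 min. Hydroperoxide was read by Fe-XO absorbance ratio 573/405 nm.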
A549 viability: Nrf2 qHTS screen for inhibitors: counterscreen for cytotoxicity. A549 ARE-Fluc cells, CellTiter-Fluor viability, 18-24 h. Potency, µM (highest dose often 46 µM), for the others: at the top dose activity change, negative = cytotoxicity, hits mostly inhibitors. actives 0.16% (n = 390,000). AID 504648, 2011; further: potency means the concentration at half of the fitted maximal effect; on the % scale 0 is the no-effect control and ±100 the full control effect
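A549 ARE-Fluc cells in 5% FBS OPTI-MEM, 5000 cells/well, rested 2 h then exposed to compounds in concentration-response for 18-24 h at 37 °C. Viability by CellTiter-Fluor fluorescence (Ex 405/Em 525) after 30 min; luciferase luminescence (BugLite, 15 min, RT) read afterwards.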
An asterisk follows results filed as active; ? = inconclusive; . = no result shown; [ ] = remark or other dose. Compounds with a hit are over-represented: about 2.7% of the library has one in this group of screens. Unless noted, the call rests on the fitted dose curve; in most records, active means well fitted curve in the direction sought with a large enough effect; inconclusive means small, poorly fitted or top-dose-only effect, or another doubt; inactive means no such curve, though single readings can be large; an effect the other way counts as inactive or inconclusive.

SMILES	Nrf2 activator	LDHA inh	ERG Ets-DNA blk	Nrf2 inh	12-LOX inh	A549 viability
c1ccc(Nc2nc(NCC3CCCO3)c3ccccc3n2)cc1 (configuration not stated)	0%	0	-3%	18µM*	45µM*	-25%
CC1CNCCN1S(=O)(=O)c1cccc2cnccc12 (configuration not stated)	7%	-7	16%	18µM*	?	-7%
Cc1c(CC(=O)N2CCC(O)(c3ccc(Cl)cc3)CC2)c(=O)oc2c(C)c(O)ccc12	.	8	.	.	?	.
CCCc1cc(=O)oc2cc(OC(C)C(=O)NCc3cccnc3)ccc12 (configuration not stated)	.	4	.	.	7%	.
COc1cccc(C(=O)/C(=C/c2ccncc2)c2nc3ccccc3o2)c1	.	0	.	.	?	.
COC(=O)c1[nH]c(C)c(/C(O)=C2\C(=O)C(=O)N(CCCn3ccnc3)C2c2cccc(OC)c2)c1C (configuration not stated)	.	-40*	.	.	?	.
CCOc1ccc(S(=O)(=O)Nc2cccc(CC)c2)c2cccnc12	.	8	.	.	-14%	.
Cc1onc(-c2ccc3c(c2)OCO3)c1-c1ccc2[nH]ccc2c1	10%	-1	-1%	15µM*	-16%	3%
COc1ccc(OC)c(/C=C2\SC(=S)N(C(C(=O)O)c3ccccc3)C2=O)c1 (configuration not stated)	0%	0	19%	-3%	?	-5%
CCCn1c(Cc2ccccc2)n[nH]c1=S	-1%	-9	-1%	12%	0%	-5%
O=C(N/N=C/c1ccc([N+](=O)[O-])s1)c1ccncc1	?	7	23%	?	.	-10%
O=C(NCC1CCCO1)c1ccc([N+](=O)[O-])o1 (configuration not stated)	10µM*	1	4%	0%	-5%	-7%
COc1ccc2c3c(cccc13)C(=O)CC2	16%	8	28µM*	2%	0%	4%
CCOc1ccc(OCC)c(S(=O)(=O)n2nnc3ccccc32)c1	.	-3	.	.	?	.
Cc1ccc(NC(=O)N2CCC(c3nc4c(nnn4Cc4cccc(Cl)c4)c(=O)[nH]3)CC2)cc1	3%	1	-6%	.	9%	-2%
CC(=O)Nc1ccc(NC(=O)c2ccc3ccn(C)c3c2)cc1	.	4	.	.	?	.
COc1cccc(C2c3c(ncn(-c4ccc(C)cc4)c3=N)Oc3ccc4ccccc4c32)c1 (configuration not stated)	.	1	.	11%	.	-18%
CCOC(=O)N1CCN(C(=O)Cn2nc(-c3ccccc3)ccc2=O)CC1	.	2	.	.	16%	.
CCCCOc1ccc(CNC(=S)N/N=C/c2ccc(OC)c(OC)c2)cc1	0%	-8	4%	.	28µM*	-17%
CCOc1cc(/C=N/NC(=O)CSc2nncn2C)ccc1OCC(N)=O	-1%	-14	6%	2%	200%	2%
COc1ccccc1NC(=O)CC1C=CCC1 (configuration not stated)	.	-12	.	.	-42%	.
O=C(c1cccc(N2CCCN(Cc3ccccc3)C2=O)c1)N1CCOCC1	.	-9	.	.	8%	.
O=C1C=CC(=O)N1CCCCCCCCCCN1C(=O)C=CC1=O	?	-3	6%	26µM*	2µM*	?
CCOC(=O)/C(C#N)=C1/C=C(C)NC(c2ccccc2O)=N1	0%	-18	0%	13µM*	7%	-4%[1.84 µM]
O=C(O)C(Cc1ccnc2ccccc12)=NO	5%	3	13%	-6%	?	-2%
SMILES	Nrf2 activator	LDHA inh	ERG Ets-DNA blk	Nrf2 inh	12-LOX inh	A549 viability
O=C(COC(=O)c1ccc(Br)o1)Nc1ncc([N+](=O)[O-])s1	3%	-3	0%	9%	13%	-12%
COc1cc(/C=N/Nc2snc(SC)c2C#N)cc(OC)c1OC	3%	4	-1%	4.6µM*	-4%	-26%
COc1cc(/C=N/N=C(/N)c2nonc2N)cc(Br)c1OCc1cccc(C)c1	0%	-4	-3%	21µM*	27%	-21%
O=C(CN1C(=O)S/C(=C\c2cccn2-c2ccc(C(=O)O)cc2)C1=O)Nc1cccc(F)c1	.	-2	.	.	.	.
CCOC(=O)NC(C)C12CC3CC(CC(C3)C1)C2 (configuration not stated)	.	-4	.	.	0%	.
O=C(/C(=N/N=C/c1ccc(O)c(O)c1)c1ccccc1)c1ccccc1	5%	7	-9%	15%	40µM*	-6%
CCOC(=O)c1c(C)oc2c1c(C=NCCC(=O)O)c(O)c1ccccc12	5%	31	-1%	21µM*	0%	?
CN(C(=O)c1nc(-c2cccc(F)c2)n2c1CCCCC2)c1ccccc1F	4%	3	5%	?	-17%	10%
O=C(c1ccc(N2CCCC2)c([N+](=O)[O-])c1)N1CCc2ccccc2C1	3%	4	9%	?	-1%	-21%
COC(=O)c1ccc(NC(=O)c2ccc3nc(-n4cccc4)sc3c2)cc1	.	-3	.	.	-20%	.
Fc1ccc(NCc2ccc(Br)cc2)c(F)c1	.	7	.	.	?	.
CC(=O)Oc1ccccc1-c1nc(/C=C/c2ccccc2)no1	11µM*	-6	45%	?	6%	0%
Clc1ccc(C2=NNC(=NCc3ccc4c(c3)OCO4)SC2)cc1	7%	-1	-1%	23µM*	?	?
Cc1cc(C)nc(N/N=C/c2ccccc2)n1	0%	-1	5%	?	1%	-13%
CSc1ccc(C2CC(=O)Nc3nc(N)sc32)cc1 (configuration not stated)	.	88	.	.	25µM*	.
COc1ccccc1NC(=O)COC(=O)c1cc(=O)c2ccccc2o1	.	-6	.	.	7%	.
Cc1ccc(C)c(-n2c(C)nc3c(cnn3-c3ccc(F)cc3)c2=O)c1	.	9	.	.	18%	.
CCC1(c2ccc(Cl)cc2)NC(=S)N(c2ccc(C)cc2)N1 (configuration not stated)	3%	0	-12%	-21%	28µM*	-9%
COc1ccc(OC)c(Nc2nc3nonc3nc2N2CCCC(C)C2)c1 (configuration not stated)	4%	3	0%	-8%	-11%	4%
COc1ccccc1OCC(=O)c1[nH]c(C)c(C(C)=O)c1C	0%	-4	-6%	5.2µM*	-15%	-6%
O=C(Nc1ccc(Cl)cc1)[C@@H]1[C@@H]2C(=O)N(c3ccc4ccccc4c3)C(=O)[C@@H]2[C@H]2C=CC=NN21	13%	9	-3%	2%	18µM*	17%
